Assay outcomes as filed in PubChem BioAssay.
The list is not random: actives were taken first. Their share in the collection is about 10%.
FLuc inh: blocks purified firefly luciferase enzyme activity. P08659. purified P. pyralis luciferase, luminescence, biochemical. Potency, µM (titrated, usually from 115 µM), most hits filed as inhibitors. 2.5% of 76,000 active. AID 1347043; also: nearly all actives have a fitted effect of over 65% in size
Target sequence (P08659 whole entry, looked up): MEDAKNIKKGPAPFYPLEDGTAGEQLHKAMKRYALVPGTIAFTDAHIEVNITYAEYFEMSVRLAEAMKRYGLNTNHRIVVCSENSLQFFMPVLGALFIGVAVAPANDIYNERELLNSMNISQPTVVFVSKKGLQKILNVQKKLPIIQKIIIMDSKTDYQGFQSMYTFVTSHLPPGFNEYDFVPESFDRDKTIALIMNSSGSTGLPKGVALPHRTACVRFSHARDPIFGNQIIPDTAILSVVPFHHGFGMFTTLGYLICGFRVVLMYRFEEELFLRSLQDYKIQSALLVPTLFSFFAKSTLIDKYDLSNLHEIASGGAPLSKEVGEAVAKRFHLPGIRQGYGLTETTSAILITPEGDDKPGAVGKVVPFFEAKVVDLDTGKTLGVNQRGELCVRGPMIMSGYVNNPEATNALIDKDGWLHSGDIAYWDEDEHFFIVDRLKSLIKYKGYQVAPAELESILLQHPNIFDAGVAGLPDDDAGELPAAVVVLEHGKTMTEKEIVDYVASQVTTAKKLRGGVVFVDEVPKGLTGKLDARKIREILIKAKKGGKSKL
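Cell-free enzyme assay, 10nM P. pyralis luciferase, luciferin and ATP each at 10uM. Inhibition profiled over a 6-point titration, read as luminescence.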
GPT2 inhibitor: blocks human glutamate pyruvate transaminase 2; Recombinant GPT2, coupled pyruvate oxidase/HRP Amplex Red fluorescence; Potency, µM (series often up to 57.7 µM), for the others: at the highest dose activity change, negative = inhibition, hits mostly inhibitors; 0.25% of 100,000 active; AID 1671188; also: nearly all actives have a fitted effect of over 60% in size
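Fluorescence read-out: pyruvate from GPT2 turnover coupled to pyruvate oxidase, HRP and Amplex Red (0.2mM ThPP, 0.2U/mL PO and HRP, 50uM Amplex final). Substrates 250uM a-KG, 2mM L-alanine; enzyme 10ng/uL; 30 min RT.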
NPR1 antag: antagonists of human natriuretic peptide receptor Npr1; 1.6% of 76,000 active; P16066; Potency, µM (top dose mostly 46.3 µM), without a hit: top-dose activity change, negative = inhibition, most hits filed as inhibitors; HEK293 hNpr1 GloSensor cGMP, ANP-stimulated luminescence; calls by dose curve; also: nearly all actives have a fitted effect of over 60% in size
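HEK293 cells stably expressing human Npr1 and cGMP GloSensor pGS-40F, loaded 2 h with 2% GloSensor reagent, given compound 30 min at room temperature. Luminescence read before and 20 min after 0.1 nM hNppA.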
3T3 cytotox: cytotoxic compounds in NIH 3T3 cells; AID 1345082; NIH 3T3 viability, CellTiter-Glo ATP luminescence, 48-72 h; Potency, µM (titrated, usually from 96.7 µM), for the others: top-dose activity change, negative = cytotoxicity, actives largely listed as inhibitors; 4.3% of 94,000 active; also: nearly all actives have a fitted effect of over 55% in size
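Mouse fibroblast NIH 3T3 cells, 400 per well, received compound via pintool and were incubated for 48 or 72 hr prior to CellTiter-Glo ATP luminescence measurement.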
HEK293 tox: cytotoxic compounds in HEK 293 cells. HEK 293 viability, ATP luminescence (CellTiter-Glo), 48-72 h. 6.6% of 94,000 active. Potency, µM (doses to about 115 µM), for inactives: at the highest dose activity change, negative = cytotoxicity, actives largely listed as inhibitors; also: nearly all actives have a fitted effect of over 60% in size
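ATP-coupled CellTiter-Glo luminescence served as viability read-out, recorded 10 min after reagent addition at room temperature. HEK 293 cells, 250 cells/well, had been incubated with pintool-transferred compound for 48 or 72 hr at 37 degree Celsius.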
Active calls of the source: *; i = inactive; ? = inconclusive; . = no result shown; [ ] = another dose, or the depositor's remark. Unless noted, calls follow the shape of the dose curve; as a rule, active = well fitted curve in the direction sought with a large enough effect; inconclusive = small, poorly fitted or top-dose-only effect, or another doubt; inactive = no such curve, though single readings can be large; an effect the other way counts as inactive or inconclusive. % is scaled to controls: 0 for no effect and ±100 for the full control effect; potency is read from the fitted curve at half-maximal effect.

SMILES	FLuc inh	GPT2 inhibitor	NPR1 antag	3T3 cytotox	HEK293 tox
CCN1CCN(C(=O)c2ccc3oc(-c4cccnc4)nc3c2)CC1	.	i	.	-1%	i
CNC(=O)c1cc(C2CC2)nc2onc(C3CCN(C(C)=O)CC3)c12	.	.	.	2%[138 µM]	i
CC(C)CN(CC1CN(C(=O)c2cccc(Cl)c2)CCO1)C(=O)c1cccc2ccccc12 (stereo unspecified)	i	0%	-20%	?	35µM*
CCn1cc(-c2ccc(Cl)cc2)cc1C(=O)NCC(=O)OC	40µM*	-3%	2%	?	-33%
COc1ccc(CNC(=O)[C@@H]2CCC[C@@H](NCc3cccc(Cl)c3)CN(C)C(=O)C2)cc1	i	-3%	-19%	?	?
CCOc1ccc(NC(=O)c2cc(-c3ccc[nH]3)n[nH]2)cc1	7.1µM*	4%	3%	1%	6%
CC(C)(Oc1nn(CC2CCOCC2)c2ccccc12)C(=O)NCCc1ccccc1	i	-18%[88.5 µM]	-10%[70.6 µM]	?	100µM*
Cc1nc2scc(CC(=O)NCC(C)C)n2c(=O)c1-c1cc(C)n(-c2ccc(C(C)C)cc2)n1	?	?	-11%	?	79µM*
CCCN1CCCC2(Cc3ccccc3CN(C(=O)Cc3ccccc3)C2)C1 (stereo unspecified)	.	i	.	?	?
O=C(c1cccs1)N1CCCn2cc(-c3ccc4c(c3)OCO4)nc21	40µM*	-5%	3%	i	?
COCCn1cnnc1CCNC(=O)c1oc2cc(OC)ccc2c1C	i	i[11.5 µM]	-1%	-1%	0%
CNC(=O)N1CCC(C2CCN(Cc3cccc(OC)c3OC)C2)CC1 (stereo unspecified)	i	5%	5%	-15%	-9%
CC1=C[C@@H](CNC(C)C)[C@H](C(C)C)C[C@H]1Cc1nnc(C(C)(C)C)o1	i	-11%[88.5 µM]	-3%[70.6 µM]	-5%[138 µM]	-1%[172 µM]
C=CCn1cc2c3c(cccc31)[C@H](CC(C)C)N[C@H](C(=O)NCc1ccccc1)C2	i	-11%[88.5 µM]	-17%[70.6 µM]	?	?
O=C(CN1C(=O)NC(c2ccc(Cl)cc2)C2=C1COC2=O)Nc1cc(F)cc(F)c1 (stereo unspecified)	i	i	-29%	25µM*	25µM*
CC(=O)NC1CC2(CCN(C(=O)C3CCN(C)CC3)CC2)c2ccccc21 (stereo unspecified)	.	-12%	.	35µM*	45µM*
CCc1nc2c(c(-c3ccc(OC)cc3)n1)CN([S+](=O)([O-])c1cccc(OC)c1)CC2	.	4%	.	28µM*	-31%
CN1C(=O)C2(CCN(Cc3ccc(F)cc3)C2)c2ccccc21 (stereo unspecified)	i	i	14%[70.6 µM]	?	71µM*
CN1CCC(NC[C@H]2COCc3nc4cc(C(F)(F)F)ccc4n32)CC1	i	-5%[88.5 µM]	2%[70.6 µM]	-17%[138 µM]	?
Fc1ccc(CN2CC[C@H](c3nc4ccc(C(F)(F)F)cc4[nH]3)C2)cc1F	i	?	?	13µM*	10µM*
CSc1cccc(NC(=O)O[C@@H]2CC[C@]3(C)C(CC[C@@H](O)[C@H]3CC(=O)NCc3ccccc3)[C@]2(C)CO)c1 (stereo partly specified)	i	2%	-20%	40µM*	35µM*
CN1c2cc(C(=O)N3CCN(c4ccc(F)cc4)CC3)ccc2C(=O)N2CCCCCC21 (stereo unspecified)	i	3%	-13%	?	45µM*
COc1ccc(F)cc1-c1ccc(CN2CCC(NC(=O)Nc3ccccc3)C2)cc1 (stereo unspecified)	.	.	.	13µM*	20µM*
O=C1CCN(Cc2ccncc2)CCCC(c2nc(-c3cccnc3)no2)CCN1 (stereo unspecified)	i	i	2%	-2%	i
Cc1nn(-c2ccccc2)c2c1C(C)N(C1CCN([S+](=O)([O-])c3ccc(C4CC4)cc3)C1)C2=O (stereo unspecified)	.	.	.	?	-33%
SMILES	FLuc inh	GPT2 inhibitor	NPR1 antag	3T3 cytotox	HEK293 tox
CN1CCC2(C1)CN(CC1CCOCC1)c1ccc(C(=O)NCc3ccccc3)cc12 (stereo unspecified)	i	0%[88.5 µM]	3%[70.6 µM]	?	?
CN(C)c1cccc(C(=O)NC2CCCN(c3cc(-c4ccc(F)cc4)[nH]n3)C2)c1 (stereo unspecified)	16µM*	-8%	-10%	?	?
CC(=O)Nc1cccc(-c2ccnc(-c3nnc(C)n3Cc3ccccc3)c2)c1	50µM*	-6%[88.5 µM]	-18%[70.6 µM]	?	?
COc1ccc(CNC(=O)c2ccc(-c3ccc(N4CCSCC4)nc3)cc2)cc1	i	i	-1%	i	-7%
Cc1ccccc1-c1[nH]nc2ncc(-c3ccsc3)nc12	i	2%[88.5 µM]	-13%[70.6 µM]	?	32µM*
CC(C)c1nc2c(c(-c3ccc(O)cc3)n1)CN(Cc1ccsc1)CC2	i	i	-13%	?	?
CC(C)CCC(C)Nc1ncnc2c1CN(C1CCCNCC1)C(=O)CN2C (stereo unspecified)	.	?	.	?	-23%
Cn1cccc1-c1noc(C2CCN(C(=O)c3cccc(C#N)c3)C2)n1 (stereo unspecified)	.	i	.	-25%	?
FC1CCN(Cc2cn(Cc3ccccc3)nc2-c2cc3ccccc3o2)CC1	i	-2%	-3%	?	32µM*
O=C(NC1CCCCC1)c1cnc2c(c1)N([S+](=O)([O-])c1cccnc1)CCC2	i	-3%[88.5 µM]	4%[70.6 µM]	89µM*	-10%[172 µM]
Cn1cc(CN2C[C@@H](F)[C@@H](OCc3nc4ncccc4[nH]3)C2)c2ccccc21	i	i	-4%[70.6 µM]	?	89µM*
c1ccc(Oc2ccc(Nc3cnc4ccc(N5CCOCC5)nn34)cc2)cc1	i	-14%[88.5 µM]	?	45µM*	?
CNC(=O)[C@H]1C[C@H](Oc2ccccc2)CN1Cc1cccn1C	i	i	-16%	4%	?
COc1ccc(NC(=O)c2cc(-c3ccc[nH]3)n[nH]2)cc1	13µM*	4%	-5%	-4%	-3%
O=C(O)CCCC(=O)N1Cc2ccccc2CC2(CCCN(Cc3ccncc3)C2)C1 (stereo unspecified)	.	i	.	-16%	2%
O=C(NC1CCCc2c1cnn2-c1ccc(F)cc1F)c1c(F)cccc1Cl (stereo unspecified)	i	-36%	?	?	35µM*
CCN1c2cc(C(=O)Nc3cc(C)cc(C)c3)ccc2C(=O)N2CCCCC21 (stereo unspecified)	i	i	-4%	?	28µM*
Cc1nnc(-c2cc(-c3ccc(CO)cc3)ccn2)n1CCc1ccccc1	i	-6%[88.5 µM]	4%[70.6 µM]	-24%[138 µM]	?
O=C(c1ccc(C(F)(F)F)cc1)N1CCN(C(=O)c2nc3cccnc3n(CCc3ccccc3)c2=O)CC1	.	-15%	.	?	45µM*
Cc1ccsc1C(=O)N1CCN(C(=O)c2nnn3c2COC(c2ccc(Cl)cc2)C3)CC1 (stereo unspecified)	i	i	?	?	?
Cc1cccc(NC(=O)C2CCN(C(=O)c3ncn4c3COC(c3ccc(F)cc3)C4)CC2)c1C (stereo unspecified)	?	i	-2%	i	7%
